Here are results for 59 compounds from PubChem BioAssay AID1529 (NMMLSC, 2009).

About 4,200 (1.4%) of roughly 290,000 compounds were called active. Shown is part of a subset that was picked to be rich in actives. A number with no mark means an inactive call.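 Rule for the calls: active = binding response more than 3 SD above or below the average of its plate-row segment, actives on both sides; inconclusive = wells at one plate position flagged as instrument error; inactive = the rest.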

The target of the experiment is Mitogen-activated protein kinase kinase kinase 3 (Homo sapiens) (UniProt Q99759). Description: modulators of MEKK3-MEK5 PB1 binding, primary screen, biochemical, wildtype MEKK3, multiplex bead flow cytometry, Alexa488-MEK5 (AID 1529).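 Note: Alexa488 bead fluorescence after subtracting the streptavidin-only scavenger bead signal.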 The following applies: bead-based flow cytometry, Alexa488-MEK5 binding to MEKK3; at 10 µM; actives lie on both sides; 0 = blocked by unlabeled MEK5, 100 = vehicle. (Flow cytometry measures light scatter and fluorescence of single cells or particles in a stream.)
Chain of Mitogen-activated protein kinase kinase kinase 3 (Homo sapiens) (Q99759 whole entry, looked up): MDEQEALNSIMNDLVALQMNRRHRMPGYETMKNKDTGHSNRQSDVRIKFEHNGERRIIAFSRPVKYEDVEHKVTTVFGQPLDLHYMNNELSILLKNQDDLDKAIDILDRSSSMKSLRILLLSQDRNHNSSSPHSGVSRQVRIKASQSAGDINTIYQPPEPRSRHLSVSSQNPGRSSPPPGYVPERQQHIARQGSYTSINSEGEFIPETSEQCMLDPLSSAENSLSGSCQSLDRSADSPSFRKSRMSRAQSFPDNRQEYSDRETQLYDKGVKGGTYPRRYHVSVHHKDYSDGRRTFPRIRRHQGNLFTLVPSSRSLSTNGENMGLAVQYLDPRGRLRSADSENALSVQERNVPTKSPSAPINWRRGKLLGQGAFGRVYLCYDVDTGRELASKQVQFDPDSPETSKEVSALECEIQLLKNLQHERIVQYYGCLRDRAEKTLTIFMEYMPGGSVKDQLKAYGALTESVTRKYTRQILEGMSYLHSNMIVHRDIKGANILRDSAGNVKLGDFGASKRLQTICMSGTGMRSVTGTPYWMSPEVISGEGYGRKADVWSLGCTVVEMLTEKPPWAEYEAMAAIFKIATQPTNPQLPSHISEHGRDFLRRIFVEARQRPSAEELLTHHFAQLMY
Take `Cc1cc(C)cc(N(CC(=O)N2CC=C(c3ccccc3)CC2)S(=O)(=O)c2c(C)noc2C)c1`: the binding response (% of control) is 112%. With `COc1ccc(-c2[nH]ncc2CN(C)Cc2cccnc2)c(F)c1`, the binding response (% of control) was 108%. With `CC1(c2ccc3ccccc3c2)NC(=O)NC1=O` (centres undefined), the binding response (% of control) was 106%. As to `COc1ccccc1CNC(=O)C1CCN(C(=O)[C@@H]2Cc3ccccc3CN2)CC1`, the binding response (% of control) is 101%.

Take `Cc1cc2cc(CNC(=O)c3ccc(S(=O)(=O)N4CCOCC4)cc3)ccc2[nH]1`: the binding response (% of control) was 94%. For `COc1ccc(-n2cc(-c3ccccc3)c3c(=S)nc[nH]c32)cc1`, the binding response (% of control) was 101%.

Turning to `O=C1N[C@H](Cc2ccccc2)C(=O)N[C@H]1Cc1cn(S(=O)(=O)c2ccccc2)c2ccccc12`, the binding response (% of control) is 106%. As to `CNC(C)C#Cc1ccc2sc3cc(OC)c(OC)cc3c(=O)c2c1` (centres undefined), the binding response (% of control) was 110%.

For the compound `O=C(Cc1ccccc1)NNS(=O)(=O)c1ccc([N+](=O)[O-])cc1`, the binding response (% of control) was 95%. For the compound `O=C(Nc1c2c(nn1-c1cccc(Cl)c1)CS(=O)(=O)C2)c1cccs1`, the binding response (% of control) is 82%. Then `COc1ccc(C(=O)Cc2cnn(-c3ccccc3)c2)c(O)c1`, with 101%; and `O=C(CN(C(=O)c1csnn1)c1ccc(Br)cc1)NC1CCCC1`, with 101%; and `Cc1ccnc(N2CCCC(C(=O)NC3CC3)C2)n1` (centres undefined), with 100%. For `CCOc1ccc(CN2CCNC(=O)C2CC(=O)NCCCC2CCCC2)cc1` (centres undefined), the binding response (% of control) was 102%. Then `Cc1cc(C)cc(NC(=S)NCCCN2CCOCC2)c1`, with 117%. In the case of `CCOC(=O)C1Nc2ccc(C(F)(F)F)cc2C2C=CCC12` (centres undefined), the binding response (% of control) is 99%.

Regarding `CCCc1nc2c(c(=O)c3ccccc3n2C)c(=O)n1-c1cc(C)cc(C)c1`, the binding response (% of control) is 101%. For `COc1ccc(NC(=O)CS(=O)(=O)c2ccccc2)cc1`, the binding response (% of control) was 105%. In the case of `CCC(CC)COC(=O)C1=C(C)NC(=O)NC1c1ccc([N+](=O)[O-])cc1` (centres undefined), the binding response (% of control) was 105%. As for `O=S(=O)(c1cccc(Cn2nnc(-c3ccc(F)cc3)n2)c1)N1CCOCC1`, the binding response (% of control) was 103%. With `C=C(C)CNC(=O)c1ccc(OC2CCN(C(=O)COC)CC2)cc1`, the binding response (% of control) was 105%. On to `CCN1CCN(c2nc(Nc3cc(OC)ccc3OC)nc(Nc3cc(OC)ccc3OC)n2)CC1`, for which the binding response (% of control) was 37% [inhibitor] (active).

As to `C=CC1=C(C(=O)O)N2C(=O)[C@@H](NC(=O)/C(=N/OCC(=O)O)c3csc(N)n3)[C@H]2SC1`, the binding response (% of control) was 97%. Take `Cc1cc2cc(CNC(=O)c3cccs3)ccc2[nH]1`: the binding response (% of control) was 73% [inhibitor] (active). With `CCOC(=O)c1c(-c2ccccc2)oc2cc(Br)c(O)c(C=O)c12`, the binding response (% of control) was 98%. Take `O=C(NCc1cccc(Cl)c1)C1CCN(c2nnc(N3CCCC3=O)s2)CC1`: the binding response (% of control) was 96%. Consider `Cc1ccc(Cn2c(C)c3cnn(CC(=O)NCc4ccccn4)c(=O)c3c2C)cc1`, for which the binding response (% of control) was 100%. With `O=C(c1ccco1)N1CCN(c2cccc(Cl)c2)CC1`, the binding response (% of control) is 2% [inhibitor] (active). Then `Cc1onc(-c2ccccc2Cl)c1C(=O)NCCn1ccc2ccccc21`, with 98%; and `O=C(CN1C(=O)CSC1=O)N1CCCC(Nc2ccc(F)cc2)C1` (centres undefined), with 102%. Regarding `O=C(OCc1cc2ccccc2[nH]c1=O)c1cccnc1`, the binding response (% of control) is 109%. Turning to `Cc1ccc(C(=O)N2CCN(C(=O)N3CCOCC3)CC2)cc1`, the binding response (% of control) was 107%. As to `O=C(Nc1cccc2ncccc12)C(Cl)(Cl)Cl`, the binding response (% of control) was 101%. Consider `COc1ccc(C(=O)COC(=O)CNC(=O)c2cccs2)cc1Br`, for which the binding response (% of control) is 99%. Turning to `COC(=O)c1cccc(N(C(=O)CNC(=O)c2cccs2)C(C(=O)NCC2CCCO2)c2ccc(OC)c(OC)c2)c1` (centres undefined), the binding response (% of control) was 100%. For `O=C(NC1CCCC1)C(c1ccco1)N(C(=O)c1csnn1)c1ccccc1` (centres undefined) the value was 100%; for `COc1ccc(C(=O)NC(=S)NNC(=O)c2c(-c3ccccc3)noc2C)cc1`, 134% (active); for `Cc1ccc(-n2nc(C)c(/C=N/NC(=O)c3cccs3)c2Cl)cc1`, 106%. As for `O=C(O)CSc1nnc(-c2ccc3c(c2)OCO3)n1-c1ccccc1`, the binding response (% of control) is 103%. For the compound `OCCNc1nc(Nc2ccc(Cl)c(Cl)c2)nc2ccccc12`, the binding response (% of control) is 111%.

With `COc1cc(OC)c(C(=S)N2CCCC2)cc1OC`, the binding response (% of control) was 104%. With `Cc1cc(C)nc(-n2ncc3c2CC(c2ccc(C(C)C)cc2)CC3=O)n1` (centres undefined), the binding response (% of control) was 148% (active). With `Cc1c(Cl)cccc1NC(=O)[C@@]1(CC(=O)O)CC(/C=C/c2ccccc2)=NO1`, the binding response (% of control) was 96%. In the case of `O=C(OCc1cc(Cl)ccc1OC(F)F)c1cccnc1`, the binding response (% of control) was 146% (active). Consider `COc1ccccc1CCNS(=O)(=O)c1cn(C)nc1C`, for which the binding response (% of control) was 104%.

On to `CCc1nnc(NC(=O)c2sc3nc(C)cc(COC)c3c2N)s1`, for which the binding response (% of control) was 46% [inhibitor] (active). `CC1CCN(C2=NC(=O)/C(=C/c3ccc(O)cc3)S2)CC1`: the binding response (% of control) was 100%. As to `O=[N+]([O-])c1ccccc1/C=C/CN1CCC(O)CC1`, the binding response (% of control) was 105%.

Take `CCN(CC)CCOCCOc1ccc(Cl)c2ccccc12`: the binding response (% of control) is 3% [inhibitor] (active). For the compound `Cc1ccc2occ(/C=N/NC(=O)c3ccccc3C)c(=O)c2c1`, the binding response (% of control) is 104%. `CCOC(=O)c1ccccc1NC(=O)c1c(N)n(C)c(=O)[nH]c1=O`: the binding response (% of control) is 103%. On to `CCO[C@H]1OC(C(=O)N2CCOCC2)=C[C@@H](c2ccc3c(c2)OCO3)[C@@H]1CCCO`, for which the binding response (% of control) is 81% [inhibitor] (active). Regarding `COc1cccc(N2CCN(c3ccc4nnc(CCC(=O)N5CCN(C)CC5)n4n3)CC2)c1`, the binding response (% of control) is 100%. For `CC(=O)C1=C(O)C(=O)N(c2ccc(Br)cc2)C1c1ccc([N+](=O)[O-])cc1` (centres undefined) the value was 98%. Take `COc1ccc(S(=O)(=O)N2CN(CCc3ccc(OC)c(OC)c3)c3nc4ccccc4nc32)cc1`: the binding response (% of control) is 64% [inhibitor] (active). For `Cc1cc(C)c2nc(N(CCN(C)C)C(=O)/C=C/c3cccs3)sc2c1`, the binding response (% of control) is 101%. On to `O=c1[nH]snc1-c1c(Cl)cccc1Cl`, for which the binding response (% of control) was 105%. `C=CCN(CC=C)S(=O)(=O)c1ccc(C(=O)Nc2nc3c(s2)CCc2ccccc2-3)cc1`: the binding response (% of control) is 100%. For `C/C(=N\Nc1ncc(Cl)cc1Cl)c1ccc(S(=O)(=O)NCc2ccco2)cc1` the value was 108%.
